Results published in PubChem BioAssay (Tox21).
Inconclusive results are not listed. Entries that show only a call come without a potency. Activity calls are given as the source filed them. Unless noted, calls follow the shape of the dose curve; as a rule, active = well fitted cell-killing curve with a large enough effect in the repeat runs; inconclusive = weak or mixed curves, or effect the other way; inactive = no such curve, though single readings can be large or run the other way.

What was measured:
[1] = qHTS assay to identify small molecule agonists of the farnesoid-X-receptor (FXR) signaling pathway - cell viability counter screen (AID 743218); also: nearly all actives have a fitted effect of over 45% in size; also: potency is read from the fitted curve at half-maximal effect
Outline: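 HEK 293T FXR-bla cells; 5 h pre-incubation, 16 h compound exposure at 37 C; LiveBLAzer substrate 2 h RT, then CellTiter-Glo 30 min RT, luminescence.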

[2] = qHTS assay to identify small molecule antagonists of the farnesoid-X-receptor (FXR) signaling pathway - cell viability counter screen (AID 743221; active = well fitted cell-killing curve with a large enough effect in the repeat runs, not every such curve was filed as active; also: nearly all actives have a fitted effect of over 50% in size; also: potency is read from the fitted curve at half-maximal effect)
Outline: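 After a 5 h settling period, FXR-bla HEK 293T cells receive compound and chenodeoxycholic acid (50 uM final) and incubate 16 h at 37 C; CellTiter-Glo luminescence, read after 30 min at room temperature, reports cell viability.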

[3] = qHTS assay to identify small molecule agonists of the vitamin D receptor (VDR) signaling pathway - cell viability counter screen (AID 743224); also: nearly all actives have a fitted effect of over 50% in size; also: potency is read from the fitted curve at half-maximal effect
Outline: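 Luminescence from CellTiter-Glo, read after 30 min at room temperature, reports viability of VDR-bla cells treated with compounds for 16 h at 37C in the wells used for the beta-lactamase FRET read.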

[4] = target: Bile acid receptor (Homo sapiens) (UniProt Q96RI1); experiment: qHTS assay to identify small molecule antagonists of the farnesoid-X-receptor (FXR) signaling pathway (AID 743217; active = well fitted inhibition curve with a large enough effect in the signal ratio in the repeat runs, not every such curve was filed as active; the % refers to the signal ratio)
Chain of Bile acid receptor (Homo sapiens) (Q96RI1 whole entry, looked up): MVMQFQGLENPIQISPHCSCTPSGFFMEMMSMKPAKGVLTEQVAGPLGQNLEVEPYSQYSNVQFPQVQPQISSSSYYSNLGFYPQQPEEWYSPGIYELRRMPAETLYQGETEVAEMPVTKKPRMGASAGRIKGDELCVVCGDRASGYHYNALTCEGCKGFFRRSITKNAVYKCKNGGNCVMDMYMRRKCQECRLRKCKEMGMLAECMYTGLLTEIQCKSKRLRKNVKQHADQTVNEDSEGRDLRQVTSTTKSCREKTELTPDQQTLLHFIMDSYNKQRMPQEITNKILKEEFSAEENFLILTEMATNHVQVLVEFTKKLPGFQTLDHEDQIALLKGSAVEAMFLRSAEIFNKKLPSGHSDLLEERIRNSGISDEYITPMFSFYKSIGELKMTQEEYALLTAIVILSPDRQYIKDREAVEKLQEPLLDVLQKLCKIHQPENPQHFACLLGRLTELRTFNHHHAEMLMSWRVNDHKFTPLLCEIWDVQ
Outline: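 HEK 293T FXR-UAS-bla, 5000 cells/well; compound + CDCA 50 uM final; 16 h, 37 °C; B/G FRET substrate 2 h RT; fluorescence.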

[5] = target: Bile acid receptor (Homo sapiens) (UniProt Q96RI1); experiment: qHTS assay to identify small molecule agonists of the farnesoid-X-receptor (FXR) signaling pathway (AID 743220; active = well fitted activation curve with a large enough effect in the signal ratio in the repeat runs, not every such curve was filed as active; the % refers to the signal ratio)
Outline: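 Beta-lactamase reporter under UAS control in GeneBLAzer FXR HEK 293T cells (5000/well) measured with LiveBLAzer FRET substrate after 2 h at room temperature. Compound exposure lasted 16 h at 37C.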

[6] = target: Vitamin D3 receptor (Homo sapiens) (UniProt P11473); experiment: qHTS assay to identify small molecule agonists of the vitamin D receptor (VDR) signaling pathway (AID 743222; calls by dose curve)
Chain of Vitamin D3 receptor (Homo sapiens) (P11473 whole entry, looked up): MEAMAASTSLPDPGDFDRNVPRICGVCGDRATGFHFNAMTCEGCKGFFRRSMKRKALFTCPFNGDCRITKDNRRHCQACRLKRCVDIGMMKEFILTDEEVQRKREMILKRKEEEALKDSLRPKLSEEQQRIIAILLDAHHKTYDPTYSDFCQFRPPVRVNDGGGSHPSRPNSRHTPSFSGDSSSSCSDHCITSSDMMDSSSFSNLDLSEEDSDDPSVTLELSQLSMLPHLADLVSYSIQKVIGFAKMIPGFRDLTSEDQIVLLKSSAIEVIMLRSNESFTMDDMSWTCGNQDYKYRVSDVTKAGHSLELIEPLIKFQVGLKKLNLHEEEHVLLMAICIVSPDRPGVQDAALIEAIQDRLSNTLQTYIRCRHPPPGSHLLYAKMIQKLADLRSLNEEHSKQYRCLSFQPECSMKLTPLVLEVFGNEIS
Outline: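 VDR-bla cells, 2,000/well; 4 h preincubation 37C; cpd (DMSO) 16 h; LiveBLAzer B/G substrate 2 h RT; fluorescence intensity read.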

[7] = target: Vitamin D3 receptor (Homo sapiens) (UniProt P11473); experiment: qHTS assay to identify small molecule antagonists of the vitamin D receptor (VDR) signaling pathway (AID 743223; active = well fitted inhibition curve with a large enough effect in the signal ratio in the repeat runs, not every such curve was filed as active; the % refers to the signal ratio)
Outline: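 Reporter line VDR-bla; stimulus 1alpha,25-(OH)2 vitamin D3, 3 nM final; compound co-addition, 16 h 37C/5% CO2; LiveBLAzer B/G substrate 2 h RT; fluorescence intensity.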

[8] = target: Peroxisome proliferator-activated receptor delta (Homo sapiens) (UniProt Q03181); experiment: qHTS assay to identify small molecule antagonists of the peroxisome proliferator-activated receptor delta (PPARd) signaling pathway (AID 743215; active = well fitted inhibition curve with a large enough effect in the signal ratio in the repeat runs, not every such curve was filed as active; the % refers to the signal ratio;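 also: cells stimulated with agonist L165041 at 300 nM final during compound exposure; series mostly up to about 62 µM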)
Chain of Peroxisome proliferator-activated receptor delta (Homo sapiens) (Q03181 whole entry, looked up): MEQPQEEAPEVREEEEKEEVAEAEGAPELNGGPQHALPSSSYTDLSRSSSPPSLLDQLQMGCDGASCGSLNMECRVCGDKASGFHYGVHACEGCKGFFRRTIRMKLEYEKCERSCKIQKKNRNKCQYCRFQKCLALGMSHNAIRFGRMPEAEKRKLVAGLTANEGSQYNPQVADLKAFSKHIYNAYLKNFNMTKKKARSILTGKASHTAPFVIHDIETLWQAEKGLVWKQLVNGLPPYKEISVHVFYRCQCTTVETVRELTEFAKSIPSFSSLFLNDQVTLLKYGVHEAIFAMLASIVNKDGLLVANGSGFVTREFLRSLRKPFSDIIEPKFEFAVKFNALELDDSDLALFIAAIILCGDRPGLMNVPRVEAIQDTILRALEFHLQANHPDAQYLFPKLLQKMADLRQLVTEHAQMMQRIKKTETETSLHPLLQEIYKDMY
Outline: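 Read-out is beta-lactamase FRET fluorescence, measured 2 h after substrate addition at room temperature. Beforehand, UAS-bla HEK293H cells carrying the PPARd reporter were exposed to compounds with L165041 at 300 nM final for 17 h at 37 C.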

## BrCCCCBr
[1]
  Potency: inactive
[2]
  Potency: inactive
[3]
  Potency: inactive

## CN(N=O)c1ccc([N+](=O)[O-])cc1
[4]
  Potency: inactive
[5]
  outcome: inactive
[2]
  Potency: inactive
[6]
  outcome: inactive
[7]
  outcome: inactive
[3]
  Potency: inactive

## c1cc2ccc3cccc4ccc(c1)c2c34
[2]
  Potency: inactive

## Clc1ccc(C(OCCN2CCCCC2)c2ccccc2)cc1 (stereo not given)
[6]
  outcome: inactive
[7]
  outcome: inactive

## CCn1cc[n+](C)c1
[1]
  Potency: inactive
[2]
  Potency: inactive
[3]
  Potency: inactive

## CCOP(=O)(OCC)SCCSCC
[1]
  Potency: inactive
[2]
  Potency: inactive
[6]
  outcome: inactive
[7]
  outcome: inactive

## O=C(O)C1(c2ccc3c(c2)OC[C@H](Cc2ccc(-c4ccccc4)cc2)[C@H]3O)CCCC1
[4]
  Potency: inactive
[3]
  Potency: 49 µM (active)

## O=C(OC1CCCCC1)c1ccccc1C(=O)OC1CCCCC1
[1]
  Potency: inactive
[2]
  Potency: inactive
[7]
  outcome: inactive
[3]
  Potency: 46 µM (active)

## NS(=O)(=O)C(F)(F)C(F)(F)C(F)(F)C(F)(F)C(F)(F)C(F)(F)C(F)(F)C(F)(F)F
[1]
  Potency: 54.9 µM (active)
[2]
  Potency: 27.5 µM (active)
[3]
  Potency: 49 µM (active)

## C=CCN1CC[C@]23c4c5ccc(O)c4O[C@H]2C(=O)CC[C@@]3(O)[C@H]1C5
[4]
  Potency: inactive
[1]
  Potency: inactive
[5]
  outcome: inactive
[6]
  outcome: inactive

## CC[C@H]1C[C@H]2[C@@H]3CCC4=CC(=O)CC[C@@H]4[C@H]3CC[C@]2(C)[C@H]1O
[1]
  Potency: inactive
[2]
  Potency: inactive
[7]
  outcome: inactive

## N#Cc1cc(I)c(O)c(I)c1
[8]
  Potency: inactive
[2]
  Potency: inactive
[6]
  outcome: inactive

## C=CC(=O)NCNC(=O)C=C
[2]
  Potency: inactive
[6]
  outcome: inactive
[3]
  Potency: inactive

## C=CC(=O)OCC(C)O (stereo not given)
[4]
  Potency: inactive
[5]
  outcome: inactive
[2]
  Potency: inactive
[6]
  outcome: inactive
[3]
  Potency: inactive

## C/C=C/C=O
[1]
  Potency: inactive
[2]
  Potency: inactive
[6]
  outcome: inactive
[7]
  outcome: inactive
[3]
  Potency: inactive

## Nc1ccc([N+](=O)[O-])cc1[N+](=O)[O-]
[8]
  Potency: inactive
[2]
  Potency: inactive
[6]
  outcome: inactive
[7]
  outcome: inactive

## CCC(C)(NC(=O)c1cc(Cl)c(C)c(Cl)c1)C(=O)CCl (stereo not given)
[2]
  Potency: 55.3 µM (active)
[3]
  Potency: 55.3 µM (active)

## COP(=S)(OC)Oc1ccc([N+](=O)[O-])cc1Cl
[8]
  Potency: inactive
[1]
  Potency: inactive
[3]
  Potency: inactive

## CN(C)c1ccc(N(C)C)cc1
[4]
  Potency: inactive
[1]
  Potency: inactive
[5]
  outcome: inactive
[2]
  Potency: inactive

## COCC(C)N(C(=O)CCl)c1c(C)csc1C (stereo not given)
[4]
  Potency: inactive
[1]
  Potency: inactive
[5]
  outcome: inactive
[2]
  Potency: inactive

## COc1nn(CSP(=S)(OC)OC)c(=O)s1
[5]
  outcome: inactive
[2]
  Potency: inactive

## Cl/C=C\C[N+]12CN3CN(CN(C3)C1)C2
[4]
  Potency: inactive
[1]
  Potency: inactive
[5]
  outcome: inactive
[2]
  Potency: inactive
[6]
  outcome: inactive
[7]
  outcome: inactive

## CCC(Cl)CCl (stereo not given)
[8]
  Potency: inactive
[1]
  Potency: inactive
[6]
  outcome: inactive
[7]
  outcome: inactive
